This is an account of results in PubChem BioAssay (NCATS).

One experiment has as its system HB3. Nature of the experiment: qHTS profiling for inhibitors of Plasmodium falciparum proliferation (AID 504749). Note: potency is the fitted concentration of half-maximal effect. As to conditions: P. falciparum in erythrocytes, SYBR Green DNA, 72 h; series mostly up to 28.7 µM. In outline:
(§1)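 Readout was DNA-dye fluorescence from lysed cultures, ex 485/em 535 nm. Parasitized red cells had grown 72 h with compound; data scaled between 0.29 uM artemisinin and DMSO wells and corrected using vehicle-only plates.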
For orientation: Quantitative high-throughput screening tests each substance at several concentrations.

The next experiment relates to ICS. Described as above. The settings on record: P. falciparum in erythrocytes, SYBR Green DNA, 72 h; series mostly up to 28.7 µM. In outline: as §1
A further experiment has as its system JCK. The experiment is described as above. The settings on record: P. falciparum in erythrocytes, SYBR Green DNA, 72 h; series mostly up to 28.7 µM. An outline of the steps:
as §1

Another experiment concerns N140. The description is as above. As to conditions: P. falciparum in erythrocytes, SYBR Green DNA, 72 h; series mostly up to 28.7 µM. An outline of the steps:
as §1

The next experiment concerns P93_24. Described as above. As to conditions: P. falciparum in erythrocytes, SYBR Green DNA, 72 h; series mostly up to 28.7 µM. In outline: as §1
A further experiment has as its system P94_40. Described as above. The settings on record: P. falciparum in erythrocytes, SYBR Green DNA, 72 h; series mostly up to 28.7 µM. An outline of the steps:
as §1

A further experiment concerns PAD. The description is as above. The settings on record: P. falciparum in erythrocytes, SYBR Green DNA, 72 h; series mostly up to 28.7 µM. An outline of the steps: as §1
A further experiment deals with PC15. The description is as above. The settings on record: P. falciparum in erythrocytes, SYBR Green DNA, 72 h; series mostly up to 28.7 µM. In outline:
as §1

The next experiment relates to PC26. The description is as above. As to conditions: P. falciparum in erythrocytes, SYBR Green DNA, 72 h; series mostly up to 28.7 µM. An outline of the steps:
as §1

The subject of a further experiment is PC49. The description is as above. As to conditions: P. falciparum in erythrocytes, SYBR Green DNA, 72 h; series mostly up to 28.7 µM. An outline of the steps:
as §1

The subject of the next experiment is SC27B. Described as above. The settings on record: P. falciparum in erythrocytes, SYBR Green DNA, 72 h; series mostly up to 28.7 µM. In outline:
as §1

The test system of a further experiment is TAB109. Described as above. The settings on record: P. falciparum in erythrocytes, SYBR Green DNA, 72 h; series mostly up to 28.7 µM. In outline:
as §1

For another experiment, the system named is TAB113. Described as above. As to conditions: P. falciparum in erythrocytes, SYBR Green DNA, 72 h; series mostly up to 28.7 µM. In outline: as §1
The next experiment relates to TAB165. The description is as above. As to conditions: P. falciparum in erythrocytes, SYBR Green DNA, 72 h; series mostly up to 28.7 µM. In outline: as §1
Another experiment deals with W2. The experiment is described as above. As to conditions: P. falciparum in erythrocytes, SYBR Green DNA, 72 h; series mostly up to 28.7 µM. An outline of the steps:
as §1

For another experiment, the system named is CRL-7250. As to the kind of experiment: Cytotoxic Profiling of Annotated Libraries Using Quantitative High-Throughput Screening (AID 1296008). For max response: % is set by controls: 0 for no effect and ±100 for the full control effect. As to conditions: Five cell lines viability, CellTiter-Glo ATP luminescence, 48-72 h; max response: active compounds read low. In outline:
(§2)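 Cells exposed to compounds for 48 or 72 hr at 37 degrees Celsius. Viability read as ATP-coupled luminescence with CellTiter-Glo after 10 min at room temperature.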

A further experiment has as its system HEK293. Described as above. The settings on record: Five cell lines viability, CellTiter-Glo ATP luminescence, 48-72 h; max response: active compounds read low. An outline of the steps:
as §2

Another experiment concerns HaCat. The description is as above. As to conditions: Five cell lines viability, CellTiter-Glo ATP luminescence, 48-72 h; max response: active compounds read low. An outline of the steps: as §2
On the technique in general: ATP-based viability assays read luminescence as a measure of living cells.

The next experiment concerns KB-3-1. Described as above. The settings on record: Five cell lines viability, CellTiter-Glo ATP luminescence, 48-72 h; max response: active compounds read low. An outline of the steps:
as §2

The next experiment relates to NIH3T3. The description is as above. The settings on record: Five cell lines viability, CellTiter-Glo ATP luminescence, 48-72 h; max response: active compounds read low. An outline of the steps: as §2

Records with an inconclusive call do not appear. Values without a mark were called inactive. Activity calls are given as the source filed them. Calls come from the whole dose curve; as a rule, active = well fitted inhibition curve with a large enough effect; inconclusive = small, poorly fitted or top-dose-only effect; inactive = flat fitted curve, though single readings scatter.
Note: nearly all actives have a fitted effect of over 60% in size.

As to `O=C1C(CCS(=O)c2ccccc2)C(=O)N(c2ccccc2)N1c1ccccc1` (centres undefined), the Potency result with HB3, with ICS, with JCK, in the experiment with N140, with P93_24 and in the experiment on P94_40 was “inactive” each time. In addition, the Potency entry with PAD, in the experiment with PC15, in the experiment with PC26, with PC49, with SC27B and with TAB109 was “inactive” throughout. The Potency result in the experiment with TAB113, with TAB165 and with W2 was “inactive” in each case. Further, the max response in the experiment on CRL-7250 was -1.85%; with HEK293 it was -3.91%; with KB-3-1, 4.22%; in the experiment with NIH3T3, -2.37%. Also, in the experiment with HaCat, the result was inactive.
`CC(=O)NC(=O)c1ccccc1O`: the Potency entry with HB3, in the experiment on ICS, with JCK, with N140, in the experiment on P93_24 and in the experiment with P94_40 was “inactive” each time. In addition, the Potency entry with PAD, in the experiment on PC15, with PC26, with PC49, in the experiment on SC27B and with TAB109 was “inactive” throughout. Moreover, the Potency result with TAB113, in the experiment on TAB165 and in the experiment with W2 was “inactive” throughout. The max response is -3.82% in the experiment with CRL-7250; -1.84% in the experiment on HEK293; -6.77% with HaCat; -3.04% with KB-3-1; 0.511% in the experiment with NIH3T3.
For the compound `CCCCC(CC)COC(=O)c1ccc(N(C)C)cc1` (centres undefined), the Potency entry with HB3, in the experiment with ICS, in the experiment with JCK, in the experiment with N140, in the experiment on P93_24 and in the experiment with P94_40 was “inactive” in each case. Moreover, the Potency result with PAD, in the experiment on PC15, in the experiment with PC26, with PC49, with SC27B and with TAB109 was “inactive” in each case. The Potency entry with TAB113, in the experiment on TAB165 and in the experiment on W2 was “inactive” each time. Further, in the experiment with CRL-7250, the call was inactive. Moreover, the max response with HEK293 was -4.34%; with HaCat, -11.9%; in the experiment on KB-3-1, 0.633%; with NIH3T3, 4.63%.
With `O=S(c1cc(Cl)cc(Cl)c1O)c1cc(Cl)cc(Cl)c1O`, the figures for the Potency in the experiment on HB3, in the experiment on PC49 and in the experiment on TAB165 were 3.2 nM (active), 398 nM (active) and 355 nM (active), respectively. Besides, the Potency result with ICS and in the experiment with PC15 was “inactive” each time. Also, the call in the experiment on CRL-7250 was inactive. The max response is -2.46% in the experiment on HEK293, -16.1% in the experiment on HaCat, -2.92% in the experiment on KB-3-1 and 1.36% in the experiment on NIH3T3.
For the compound `CCOc1ccccc1C(N)=O`, the Potency result with HB3, in the experiment with ICS, in the experiment with JCK, in the experiment on N140, in the experiment with P93_24 and in the experiment with P94_40 was “inactive” in each case. The Potency entry in the experiment on PAD, in the experiment on PC15, in the experiment with PC26, in the experiment with PC49, in the experiment with SC27B and in the experiment on TAB109 was “inactive” throughout. Also, the Potency entry with TAB113, in the experiment with TAB165 and in the experiment with W2 was “inactive” each time. The compound was called inactive in the experiment on CRL-7250 and in the experiment with NIH3T3. Also, the max response is -2.36% in the experiment on HEK293, 1.44% in the experiment with HaCat and -15.7% in the experiment with KB-3-1.
Regarding `CNCCc1ccccn1`, the Potency result in the experiment with HB3, with ICS, in the experiment on JCK, with N140, in the experiment on P93_24 and with P94_40 was “inactive” throughout. Moreover, the Potency result in the experiment with PAD, in the experiment with PC15, in the experiment with PC26, in the experiment on PC49, with SC27B and in the experiment on TAB109 was “inactive” in each case. Also, the Potency entry in the experiment with TAB113, with TAB165 and with W2 was “inactive” in each case. In addition, the call in the experiment on CRL-7250 was inactive. Besides, the max response was -1.02% in the experiment with HEK293, -8.27% with HaCat, 5.51% with KB-3-1 and -2.69% in the experiment with NIH3T3.
For the compound `CCCCN=C(N)N=C(N)N`, the Potency result with HB3, in the experiment with ICS, with JCK, in the experiment with N140, with P93_24 and with P94_40 was “inactive” each time. For the same compound, the Potency result in the experiment on PAD, in the experiment with PC15, in the experiment with PC26, in the experiment with PC49, in the experiment with SC27B and in the experiment with TAB109 was “inactive” each time. The Potency result with TAB113, in the experiment on TAB165 and in the experiment on W2 was “inactive” throughout. The max response is 1.78% with CRL-7250, 2.62% with HaCat, 1.99% in the experiment on KB-3-1 and -1.41% with NIH3T3. In addition, the compound was classed as inactive in the experiment with HEK293.
Consider `CC(C)Nc1cccnc1N1CCN(C(=O)c2cc3cc(NS(C)(=O)=O)ccc3[nH]2)CC1`, for which the Potency entry with HB3, in the experiment on JCK, in the experiment with N140, with P94_40, with PAD and with PC15 was “inactive” throughout. In addition, the Potency entry in the experiment with PC26, with PC49, with SC27B, in the experiment on TAB109, in the experiment with TAB113 and in the experiment on TAB165 was “inactive” each time. The results for the Potency in the experiment with ICS and with W2 were 7940 nM (active) and 9530 nM (active), respectively. Besides, the result in the experiment with CRL-7250 was inactive. Also, the max response in the experiment with HEK293 is -14.8%; in the experiment on HaCat it was 0.0011%; with KB-3-1, -4.88%; with NIH3T3, -1.79%.
As for `CCCCCCCCOc1ccc(C(=O)c2ccccc2)c(O)c1`, the Potency entry in the experiment with HB3, with ICS, with JCK, in the experiment on N140, in the experiment on P93_24 and in the experiment with P94_40 was “inactive” each time. Further, the Potency result in the experiment with PAD, in the experiment with PC15, in the experiment with PC26, with PC49, in the experiment with SC27B and with TAB109 was “inactive” each time. The Potency entry in the experiment on TAB113, in the experiment with TAB165 and with W2 was “inactive” throughout. The max response is -1.36% with CRL-7250; -1.87% in the experiment on HEK293; -8.31% in the experiment on HaCat; 1.72% in the experiment with KB-3-1; -1.51% in the experiment with NIH3T3.
Turning to `O=C(O)CCc1nc2ccccc2[nH]1`, the Potency in the experiment with HB3 was 8.9 nM (active); in the experiment on PC49, 10 nM (active); with TAB165, 7940 nM (active). Besides, the Potency result with ICS, in the experiment on PC15 and in the experiment with TAB109 was “inactive” in each case. Further, the max response in the experiment with CRL-7250 was -5.04%; with HEK293 it was -3.96%; in the experiment on HaCat, -3%; in the experiment with KB-3-1, -8.67%; in the experiment on NIH3T3, -8.19%.
Consider `CCOc1ccc(NC(C)=O)cc1`, for which the Potency entry in the experiment on HB3, in the experiment with ICS, in the experiment with JCK, with N140, with P93_24 and in the experiment on P94_40 was “inactive” throughout. The Potency result in the experiment with PAD, in the experiment on PC15, in the experiment with PC26, with PC49, with SC27B and with TAB109 was “inactive” throughout. For the same compound, the Potency result in the experiment on TAB113, in the experiment with TAB165 and with W2 was “inactive” each time. For the same compound, the max response in the experiment on CRL-7250 is -21.4%; in the experiment with HEK293, -5.15%; with HaCat, -1.35%; in the experiment with KB-3-1, 8.88%; in the experiment on NIH3T3, -7.54%.
`C#C[C@]1(O)CC[C@H]2[C@@H]3CCc4cc(OC)ccc4[C@H]3CC[C@@]21C`: the Potency entry in the experiment with HB3, in the experiment with JCK, in the experiment with N140, in the experiment with P93_24, in the experiment on P94_40 and with PAD was “inactive” in each case. The Potency entry in the experiment on PC15, in the experiment with PC26, with PC49, in the experiment with SC27B, in the experiment with TAB109 and in the experiment with TAB113 was “inactive” throughout. In addition, the Potency entry in the experiment with TAB165 and in the experiment with W2 was “inactive” in each case. For the same compound, the max response was -13.3% in the experiment with CRL-7250; -6.93% with HEK293; -21.7% in the experiment with HaCat; 0.369% in the experiment on KB-3-1; -5.18% in the experiment with NIH3T3.
